Compound activity as filed in PubChem.
This excerpt belongs to a sample that is enriched for hits.
ALOX12 inh – Primary qHTS assay for inhibitors of human arachidonate 12S-lipoxygenase (ALOX12): Round 2 | Potency, µM (titrated, usually from 108 µM), for inactives: at the top dose activity change, negative = inhibition, hits mostly inhibitors | purified 12hLO, xylenol orange hydroperoxide absorbance | Polyunsaturated fatty acid lipoxygenase ALOX12 (Homo sapiens), P18054 | 1.1% of 580,000 active | AID 1671190, 2021; further: potency means the concentration at half of the fitted maximal effect
Target sequence (P18054 whole entry, looked up): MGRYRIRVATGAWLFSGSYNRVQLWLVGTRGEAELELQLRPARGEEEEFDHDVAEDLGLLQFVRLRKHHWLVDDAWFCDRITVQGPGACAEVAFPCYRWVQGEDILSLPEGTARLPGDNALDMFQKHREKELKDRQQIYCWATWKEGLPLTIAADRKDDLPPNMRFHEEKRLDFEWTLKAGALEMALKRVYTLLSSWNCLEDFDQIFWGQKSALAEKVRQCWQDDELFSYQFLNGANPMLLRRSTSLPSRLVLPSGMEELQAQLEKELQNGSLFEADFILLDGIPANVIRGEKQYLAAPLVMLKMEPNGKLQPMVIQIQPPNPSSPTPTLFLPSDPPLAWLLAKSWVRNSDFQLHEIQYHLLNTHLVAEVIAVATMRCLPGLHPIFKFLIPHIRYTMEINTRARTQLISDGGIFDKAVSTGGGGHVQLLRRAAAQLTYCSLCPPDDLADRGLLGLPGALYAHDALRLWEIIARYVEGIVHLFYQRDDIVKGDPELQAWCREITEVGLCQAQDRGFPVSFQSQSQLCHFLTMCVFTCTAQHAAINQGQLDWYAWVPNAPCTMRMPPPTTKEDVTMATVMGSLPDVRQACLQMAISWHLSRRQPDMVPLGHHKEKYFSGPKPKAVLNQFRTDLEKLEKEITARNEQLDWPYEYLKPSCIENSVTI
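Hydroperoxide product was detected by ferrous iron/xylenol orange as the 573 to 405 nm absorbance ratio. Arachidonic acid at 40 uM (final) was turned over for 30 min at room temperature by 150 nM human 12hLO, pH 7.0 Hepes buffer, after 15 min compound preincubation.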
HT1080 IDH1KD tx – qHTS for induction of synthetic lethality in tumor cells producing 2HG: qHTS for the HT-1080-IDH1KD cell line. HT-1080 IDH1 knockdown viability, ATP luminescence, 48 h. Potency, µM (highest dose often 46.1 µM), for inactives: top-dose activity, negative = toxicity, hits mostly cytotoxic. 2% of 360,000 active. AID 686971, 2013;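 further: potency means the concentration at half of the fitted maximal effect; 0% = DMSO wells and -100% = cell-free medium wells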
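Using the IDH1-knockdown HT-1080 line run in the same batch and compound series as the NT line, viability after 48 h at 37 °C was determined by CellTiter-Glo luminescence and expressed as % activity.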
TDP1 cell CPT – qHTS for Inhibitors of human tyrosyl-DNA phosphodiesterase 1 (TDP1): qHTS in cells in presence of CPT. AID 686979, 2013. chicken DT40 Tdp1-/-;hTDP1 cells + 20 nM CPT, ATP luminescence, 48 h. Potency, µM (doses to about 46.2 µM), without a hit: at the top dose activity change, negative = growth inhibition, most hits filed as inhibitors. 12% of 420,000 active; further: potency means the concentration at half of the fitted maximal effect; nearly all actives have a fitted effect of over 55% in size
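Chicken DT40 Tdp1-/- cells stably complemented with human TDP1 were seeded at 400 cells/well in medium containing 20 nM camptothecin, exposed to pin-transferred compounds, and grown at 37 °C for at least 48 hr. Viability was read as ATP luminescence.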
IL-1B inflam inh – qHTS for Inhibitors of Inflammasome Signaling: IL-1-beta AlphaLISA Primary Screen; THP-1 LPS/ATP IL-1B secretion, AlphaLISA, 16 h; active compounds read low; activity change, % at 57.5 µM; 4.7% of 360,000 active; in the data active means activity change below about -50%; inconclusive means mostly about -30% to -49%
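Secreted IL-1B measured by AlphaLISA bead assay after 16 h compound exposure of THP-1 cells; compounds (final up to 57.5 uM) added 1 h before LPS (250 ng/mL) and ATP (1.25 mM) stimulation; lower signal means less secretion.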
HT1080-NT tox – qHTS for induction of synthetic lethality in tumor cells producing 2HG: qHTS for the HT-1080-NT fibrosarcoma cell line; HT-1080-NT fibrosarcoma viability, CellTiter-Glo ATP luminescence, 48 h; Potency, µM (top dose mostly 46.1 µM), without a hit: top-dose activity, negative = less viability, usual class: cytotoxic; 1.6% of 360,000 active;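 further: NT is the 2HG producing partner of a matched IDH1 knockdown line; potency means the concentration at half of the fitted maximal effect; 0% = DMSO-treated cells and -100% = media-only wells without cells; nearly all actives have a fitted effect of over 55% in size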
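Toxicity toward the 2HG-producing NT line was scored as %Activity, normalised to DMSO and no-cell wells, from CellTiter-Glo luminescence after 48 hours' treatment.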
DT40 TDP1 no CPT – qHTS for Inhibitors of human tyrosyl-DNA phosphodiesterase 1 (TDP1): qHTS in cells in absence of CPT. 15% of 420,000 active. Potency, µM (top dose mostly 46.2 µM), for inactives: at the top dose activity change, negative = growth inhibition, most hits filed as inhibitors. DT40 Tdp1-/- hTDP1 cells, no CPT, ATP luminescence, 48 h; further: potency means the concentration at half of the fitted maximal effect; nearly all actives have a fitted effect of over 55% in size
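Growth of hTDP1-complemented DT40 Tdp1-knockout cells is measured by ATP luminescence after at least 48 hr compound exposure at 37 °C, with DMSO substituting for the 20 nM CPT used in the parallel screen.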
* hit, by the source's call; i = inactive; u = inconclusive; x = no result shown. Unless noted, the call rests on the fitted dose curve; in most records, active means well fitted curve in the direction sought with a large enough effect; inconclusive means small, poorly fitted or top-dose-only effect, or another doubt; inactive means no such curve, though single readings can be large; an effect the other way counts as inactive or inconclusive. Unless noted, on the % scale 0 is the no-effect control and ±100 the full control effect.

SMILES | ALOX12 inh | HT1080 IDH1KD tx | TDP1 cell CPT | IL-1B inflam inh | HT1080-NT tox | DT40 TDP1 no CPT
Cc1ccc2oc(C(=O)Nc3cccc(-c4nc5ccccc5s4)c3)c(C)c2c1 | -20% | x | u | x | x | u
Cc1cc(OCCCC(=O)NCCc2nnc3ccccn23)ccc1Cl | -4% | -3% | u | 18 | -5% | 16µM*
Cc1cc(C)n(Cc2ccc(-c3nc(C)no3)cc2)n1 | 81% | x | x | x | x | x
Cc1cc(N2CCN(C(=O)c3ccco3)CC2)n2ncc(-c3ccccc3)c2n1 | u | -29% | 23µM* | -10 | -25% | 16µM*
CC(=NNC1=NCCN1)c1cn(C2=NCCN2)nc1C | 6% | 6% | -27% | -10 | 16% | -16%
COc1cc(C(=O)Nc2ccc3c(c2)N(C(=O)CCN(C)C)c2ccccc2CC3)cc(OC)c1OC | 0% | u | -1% | -60* | u | -1%
CC1=C(C(=O)N(C(C)C)C(C)C)CC(CC(=O)NCc2cccs2)C(=O)N1Cc1ccc(F)cc1 (configuration not stated) | 26% | 13% | u | -17 | 14% | u
Cc1nn(-c2ccccc2)c(Oc2ccc(F)cc2F)c1CCC(=O)NC1CC1 | 5% | x | x | x | x | x
CCCCN(C)c1nc(-c2ccco2)c2c(c1C#N)CC(C)(C)OC2 | 40µM* | -22% | u | -67* | u | u
CCOC(=O)c1ccc(N2C(=O)c3[nH]nc(-c4ccccc4)c3C2c2ccc(CC)cc2)cc1 (configuration not stated) | u | x | 21µM* | x | x | 18µM*
Cc1ccn(CCCNc2cc(C(C)C)ncn2)n1 | 41% | x | x | x | x | x
[O-][N+](=Cc1ccccc1)c1ccc(Cl)cc1 | 3% | -2% | 6.5µM* | -10 | -1% | 21µM*
CN(Cc1cccnc1)c1nc2c(c(=O)[nH]1)CCN(Cc1cccc(F)c1F)CC2 | 45% | x | x | x | x | x
CCC(C)Sc1ccc([C@H]2N[C@@](Cc3ccccc3)(C(=O)OC)[C@H]3C(=O)N(CC)C(=O)[C@@H]23)cc1OC (some centres not stated) | -7% | -3% | u | -18 | 12% | 21µM*
Cc1ccc(S(=O)(=O)N2CCC(C(=O)Nc3ccccc3N3CCCC3)CC2)cc1 | u | -5% | -20% | -10 | -12% | -3%
O=C(CC1C(=O)NCCN1C(=O)CN1CCN(c2ncccn2)CC1)Nc1ccc(F)cc1 (configuration not stated) | -1% | x | x | x | x | x
CCN(CC)C(=O)c1nn(-c2ccccc2)c2c1C1CCC2(C)C1(C)C (configuration not stated) | 0% | -9% | 23µM* | u | -8% | 16µM*
C=CCC(NCc1ccccc1)c1ccc(OC)cc1 (configuration not stated) | 293% | -7% | u | -11 | -14% | 26µM*
CNC(=S)N(C)/N=C1/C(=O)N(Cc2c(Cl)cccc2Cl)c2ccccc21 | u | -13% | 15µM* | 0 | -11% | 18µM*
Cc1cc(C)c2ccc(NN)nc2c1O | u | u | u | 61 | -23% | 18µM*
O=C(Nc1ccncc1)c1c(F)c(F)c(F)c(F)c1F | 47% | -23% | -10% | -96* | -9% | -29%
CCCCCCCCCCOC(=O)Cn1c(COc2cccc(C)c2)[n+](C)c2ccccc21 | u | u | 7.3µM* | -97* | u | 4.6µM*
COC(=O)c1c(NC(=O)/C=C/C(=O)O)sc(C)c1-c1ccc(C)c(C)c1 | -25% | u | u | -95* | u | u
CCn1c(SCc2nc(N)nc(Nc3ccccc3)n2)nnc1C1CC1 | -16% | x | x | x | x | x
c1ccc(CCCOCC2CCNCC2)cc1 | 26% | x | x | x | x | x
SMILES | ALOX12 inh | HT1080 IDH1KD tx | TDP1 cell CPT | IL-1B inflam inh | HT1080-NT tox | DT40 TDP1 no CPT
O=C1c2c(nc(CNCc3cccc(Cl)c3)n2Cc2ccccc2)NCCN1Cc1ccccc1 | 41% | x | x | x | x | x
CC1CCC(N2CC(=O)N(C3CCCC3)C(c3ccc(Cl)cc3)C2=O)CC1 (configuration not stated) | -24% | x | u | x | x | 16µM*
COC(=O)C(NC(=O)c1ccccc1)C(C)(C)SCc1ccccc1 (configuration not stated) | u | 1% | u | 8 | -1% | 18µM*
Cc1c(C)c2c(OCC(=O)NCc3cccnc3)cc3c(c2oc1=O)CCC(C)(C)O3 | 8% | -4% | -5% | 11 | -9% | -10%
CCN(CC)S(=O)(=O)NC1CCN(c2ncccn2)CC1 | 0% | x | x | x | x | x
CC1(C(=O)NCc2cccc3ccccc23)CCN1Cc1cc2ccccc2o1 (configuration not stated) | 7% | u | u | -16 | u | u
CCOc1cc(=O)n2c(c1C(=O)Nc1cccc(F)c1)CCCC2 | 26% | x | x | x | x | x
Cc1cc(C(=O)COC(=O)C2=NNC(=O)CC2)c(C)n1-c1ccccc1 | -3% | 3% | -24% | 6 | 25% | -13%
CC(C)N(C)CC1CCN(C(=O)NCCc2ccc(F)cc2)CC1 | 12% | x | x | x | x | x
O=C1C2CCCN2C(=O)N1CCN1CCN(c2cccc(C(F)(F)F)c2)CC1 (configuration not stated) | 0% | 15% | -4% | 56 | 12% | 8.2µM*
Cc1cnc(C(=O)N2CCC(F)(c3nc(-c4ccncc4)no3)CC2)cn1 | 77% | x | x | x | x | x
